Laboratory results from the supplement of paper PMC8728848.
This excerpt belongs to a sample that is enriched for the strongest signals.

Experiments:
Assay in all cases: glycan array binding signal (z-score within array); higher = stronger binding
Conditions in all cases: glycan notation: IUPAC condensed, linker removed
[1] = target: Fuc(a1-2)Gal(b1-3)GalNAc(b1-3)Gal
Summary of the method: (§1)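 Glycan array data were curated from 3228 arrays in the Consortium for Functional Glycomics database and kept only where the protein sequence was available. Glycan names were converted to IUPAC-condensed notation, and columns mapping to the same glycan were averaged. The binding signal is a within-array Z-score, averaged across arrays of the same protein sequence at different concentrations or buffers and across linkers. Negative Z-scores can be read as non-binding.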

[2] = target: Fuc(a1-2)Gal(b1-4)GlcNAc(b1-3)Gal(b1-4)GlcNAc(b1-3)Gal(b1-4)GlcNAc
Summary of the method: as §1

[3] = target: Fuc(a1-2)Gal(b1-4)GlcNAc(b1-3)GalNAc
Summary of the method: as §1

[4] = target: Fuc(a1-2)Gal(b1-4)[Fuc(a1-3)]GlcNAc(b1-3)Gal(b1-4)[Fuc(a1-3)]GlcNAc
Summary of the method: as §1

[5] = target: Fuc(a1-2)[Gal(a1-3)]Gal(b1-3)GalNAc
Summary of the method: as §1

[6] = target: Fuc(a1-2)[Gal(a1-3)]Gal(b1-4)GlcNAc
Summary of the method: as §1

[7] = target: Fuc(a1-2)[Gal(a1-3)]Gal(b1-4)GlcNAc(b1-3)[Fuc(a1-2)[Gal(a1-3)]Gal(b1-4)GlcNAc(b1-6)]GalNAc
Summary of the method: as §1

[8] = target: Fuc(a1-2)[Gal(a1-3)]Gal(b1-4)[Fuc(a1-3)]GlcNAc(b1-3)GalNAc
Summary of the method: as §1

[9] = target: Fuc(a1-2)[GalNAc(a1-3)]Gal(b1-4)GlcNAc
Summary of the method: as §1

[10] = target: Fuc(a1-3)GlcNAc
Summary of the method: as §1

[11] = target: Fuc(a1-3)[Gal(b1-4)]GlcNAc(b1-2)Man(a1-3)[Fuc(a1-3)[Gal(b1-4)]GlcNAc(b1-2)Man(a1-6)]Man(b1-4)GlcNAc(b1-4)[Fuc(a1-6)]GlcNAc
Summary of the method: as §1

[12] = target: Gal(a1-2)Gal
Summary of the method: as §1

[13] = target: Gal(a1-3)Gal(b1-4)Glc
Summary of the method: as §1

[14] = target: Gal(a1-3)Gal(b1-4)GlcNAc
Summary of the method: as §1

[15] = target: Gal(a1-3)Gal(b1-4)[Fuc(a1-3)]GlcNAc(b1-2)Man(a1-3)[Gal(a1-3)Gal(b1-4)[Fuc(a1-3)]GlcNAc(b1-2)Man(a1-6)]Man(b1-4)GlcNAc(b1-4)GlcNAc
Summary of the method: as §1

[16] = target: Gal(a1-3)[Gal(a1-4)]Gal(b1-4)GlcNAc
Summary of the method: as §1

[17] = target: Gal(b1-3)GlcNAc(b1-6)[Gal(b1-3)]GalNAc
Summary of the method: as §1

[18] = target: Gal(b1-4)GlcNAc(b1-2)Man(a1-3)[Gal(b1-4)GlcNAc(b1-2)Man(a1-6)]Man(b1-4)GlcNAc(b1-4)[Fuc(a1-6)]GlcNAc
Summary of the method: as §1

[19] = target: Gal(b1-4)GlcNAc(b1-2)Man(a1-3)[Man(a1-6)]Man(b1-4)GlcNAc(b1-4)GlcNAc
Summary of the method: as §1

[20] = target: Gal(b1-4)GlcNAc(b1-2)Man(a1-6)[GlcNAc(b1-2)Man(a1-3)]Man(b1-4)GlcNAc(b1-4)GlcNAc
Summary of the method: as §1

[21] = target: Gal(b1-4)GlcNAc(b1-2)[Gal(b1-4)GlcNAc(b1-4)]Man(a1-3)[GlcNAc(b1-4)][Gal(b1-4)GlcNAc(b1-2)Man(a1-6)]Man(b1-4)GlcNAc(b1-4)GlcNAc
Summary of the method: as §1

[22] = target: Gal(b1-4)GlcNAc(b1-3)Gal(b1-4)GlcNAc(b1-3)Gal(b1-4)GlcNAc(b1-3)Gal(b1-4)GlcNAc(b1-3)Gal(b1-4)GlcNAc(b1-2)Man(a1-3)[Gal(b1-4)GlcNAc(b1-3)Gal(b1-4)GlcNAc(b1-3)Gal(b1-4)GlcNAc(b1-3)Gal(b1-4)GlcNAc(b1-3)Gal(b1-4)GlcNAc(b1-2)Man(a1-6)]Man(b1-4)GlcNAc(b1-4)GlcNAc
Summary of the method: as §1

[23] = target: Gal(b1-4)GlcNAc(b1-3)Gal(b1-4)GlcNAc(b1-3)GalNAc
Summary of the method: as §1

[24] = target: Gal(b1-4)GlcNAc(b1-3)Gal(b1-4)[Fuc(a1-3)]GlcNAc(b1-3)Gal(b1-4)[Fuc(a1-3)]GlcNAc
Summary of the method: as §1

[25] = target: Gal3S(b1-4)GlcNAc
Summary of the method: as §1

[26] = target: GalNAc(a1-3)GalNAc
Summary of the method: as §1

[27] = target: GalNAc(b1-4)GlcNAc(b1-2)Man(a1-3)[GalNAc(b1-4)GlcNAc(b1-2)Man(a1-6)]Man(b1-4)GlcNAc(b1-4)GlcNAc
Summary of the method: as §1

[28] = target: GalNAc3S(b1-4)[Fuc(a1-3)]GlcNAc
Summary of the method: as §1

[29] = target: Glc(a1-6)Glc(a1-6)Glc(a1-6)Glc
Summary of the method: as §1

[30] = target: GlcA3S(b1-3)Gal(b1-4)GlcNAc(b1-2)Man
Summary of the method: as §1

[31] = target: GlcNAc(a1-4)Gal(b1-4)GlcNAc(b1-3)Gal(b1-4)GlcNAc
Summary of the method: as §1

[32] = target: GlcNAc(b1-2)[GlcNAc(b1-6)]Man(a1-6)[GlcNAc(b1-4)][GlcNAc(b1-2)Man(a1-3)]Man(b1-4)GlcNAc(b1-4)GlcNAc
Summary of the method: as §1

[33] = target: GlcNAc(b1-3)Gal(b1-4)GlcNAc(b1-3)Gal(b1-4)GlcNAc(b1-2)[GlcNAc(b1-3)Gal(b1-4)GlcNAc(b1-3)Gal(b1-4)GlcNAc(b1-6)]Man(a1-6)[GlcNAc(b1-3)Gal(b1-4)GlcNAc(b1-3)Gal(b1-4)GlcNAc(b1-2)Man(a1-3)]Man(b1-4)GlcNAc(b1-4)[Fuc(a1-6)]GlcNAc
Summary of the method: as §1

[34] = target: GlcNAc(b1-3)GalNAc
Summary of the method: as §1

[35] = target: Man(a1-3)[Man(a1-6)]Man
Summary of the method: as §1

[36] = target: Man(a1-3)[Man(a1-6)]Man(b1-4)GlcNAc(b1-4)GlcNAc
Summary of the method: as §1

[37] = target: Neu5Ac(a2-3)Gal(b1-3)[Fuc(a1-4)]GlcNAc
Summary of the method: as §1

[38] = target: Neu5Ac(a2-3)Gal(b1-3)[GlcNAc(b1-6)]GalNAc
Summary of the method: as §1

[39] = target: Neu5Ac(a2-3)Gal(b1-4)Glc
Summary of the method: as §1

[40] = target: Neu5Ac(a2-3)Gal(b1-4)GlcNAc(b1-2)[Neu5Ac(a2-3)Gal(b1-4)GlcNAc(b1-4)]Man(a1-3)[GlcNAc(b1-4)][Neu5Ac(a2-3)Gal(b1-4)GlcNAc(b1-2)[Neu5Ac(a2-3)Gal(b1-4)GlcNAc(b1-6)]Man(a1-6)]Man(b1-4)GlcNAc(b1-4)GlcNAc
Summary of the method: as §1

[41] = target: Neu5Ac(a2-3)Gal(b1-4)GlcNAc(b1-3)GalNAc
Summary of the method: as §1

[42] = target: Neu5Ac(a2-3)Gal(b1-4)GlcNAc(b1-6)[Gal(b1-3)]GalNAc
Summary of the method: as §1

[43] = target: Neu5Ac(a2-3)Gal(b1-4)GlcNAc6S
Summary of the method: as §1

[44] = target: Neu5Ac(a2-3)Gal(b1-4)[Fuc(a1-3)]GlcNAc(b1-2)Man
Summary of the method: as §1

[45] = target: Neu5Ac(a2-3)Gal6S(b1-4)GlcNAc
Summary of the method: as §1

[46] = target: Neu5Ac(a2-6)Gal
Summary of the method: as §1

[47] = target: Neu5Ac(a2-6)Gal(b1-4)GlcNAc(b1-2)Man(a1-6)[Gal(b1-4)GlcNAc(b1-2)Man(a1-3)]Man(b1-4)GlcNAc(b1-4)GlcNAc
Summary of the method: as §1

[48] = target: Neu5Ac(a2-6)Gal(b1-4)GlcNAc(b1-3)Gal(b1-4)GlcNAc(b1-2)Man(a1-3)[Neu5Ac(a2-6)Gal(b1-4)GlcNAc(b1-3)Gal(b1-4)GlcNAc(b1-2)Man(a1-6)]GalNAc
Summary of the method: as §1

[49] = target: Neu5Ac(a2-6)Gal(b1-4)GlcNAc(b1-3)Gal(b1-4)GlcNAc(b1-6)[Gal(b1-3)]GalNAc
Summary of the method: as §1

[50] = target: Neu5Ac(a2-6)Gal(b1-4)GlcNAc(b1-3)[Neu5Ac(a2-6)Gal(b1-4)GlcNAc(b1-6)]GalNAc
Summary of the method: as §1

[51] = target: Neu5Ac(a2-6)Gal(b1-4)GlcNAc(b1-6)GalNAc
Summary of the method: as §1

[52] = target: Neu5Ac(a2-8)Neu5Ac(a2-3)Gal(b1-4)GlcNAc
Summary of the method: as §1

[53] = target: Neu5Ac(b2-6)Gal(b1-4)GlcNAc
Summary of the method: as §1

[54] = target: Neu5Ac(b2-6)GalNAc
Summary of the method: as §1

B1: BT3172pd (Bacteroides thetaiotaomicron) (protein)
chain: MLPLRAEHYYYKQISLKEGLPSNVRCILRDEQGFIWIGTKAGLGKFDGHQLKRYKHQANDPHSLLHNLIYQIAEDKQHNIWILTEKGIARYQQQSNNFTFPTDEEGNYITAYSFCLVPDGILFGGKDRIYKYSYKDSSLRLLQYFNANSFKITALSVWDSKTLLCCSRWTGLYLVDLQTGEHRRPPFDCGPEITSMITDSKNRIWIAPYSGGLRCYSRDGKLSASYTTHNSSLSNDIVLSLAEREEQLWIGTDGGGINILHPETGEISQLEYIPGRENYSLPANSILCLHNDYNNNVWAGSTCNGLISIREVSMKTYTDVVPGNDRGLSNGTVRSLYRQSPDSIWIGTDGGGINLFSPHTEKFTHYSSTWGDKVAFISGFTPGKLLISLFSKGVFVFNPATGEKQPFTIIDKETTTRLCNRGKSVNLYQNTPNTVLFLGDHIYQYHLKEKKFSTITEEEGKDIVGTLVPFDHQENLTYINDIKHIYELDDQTSRLKTVFECYTDTVISSVSHDEQGHFWIGSNFGLIHYDPVLKSRTLVPTNLFTEINMVLCDQKGKVWIGVDNMLFAYFIKEQKFVLFGESNGAIQNEYLPNARLVNEQGDAYIGGVKGMLRIDGQLLLNTSEMPELQLLDITINGESANHEWYNHPAKISVPWNSNISIRIMSREEDIFRQKIYRYQIEGLNNEYTESYNPELVIRSLLPGSYRIMASCTAKDGSWIPDQQVLELTVLPPWYRTHHHHHH
glycan array binding signal (z-score) [1]: -1.16
glycan array binding signal (z-score) [2]: -0.03
glycan array binding signal (z-score) [3]: -0.024
glycan array binding signal (z-score) [4]: -0.649
glycan array binding signal (z-score) [5]: 0.258
glycan array binding signal (z-score) [6]: -0.52
glycan array binding signal (z-score) [7]: 5.41
glycan array binding signal (z-score) [8]: -0.194
glycan array binding signal (z-score) [9]: -0.511
glycan array binding signal (z-score) [10]: -0.076
glycan array binding signal (z-score) [11]: 2.04
glycan array binding signal (z-score) [12]: -0.237
glycan array binding signal (z-score) [13]: -0.327
glycan array binding signal (z-score) [14]: -0.339
glycan array binding signal (z-score) [15]: 2.4
glycan array binding signal (z-score) [16]: 2.39
glycan array binding signal (z-score) [17]: -0.299
glycan array binding signal (z-score) [18]: -0.075
glycan array binding signal (z-score) [19]: -0.349
glycan array binding signal (z-score) [20]: 0.924
glycan array binding signal (z-score) [21]: -0.47
glycan array binding signal (z-score) [22]: 5.07
glycan array binding signal (z-score) [23]: -0.264
glycan array binding signal (z-score) [24]: -0.565
glycan array binding signal (z-score) [25]: 0.279
glycan array binding signal (z-score) [26]: -0.288
glycan array binding signal (z-score) [27]: -0.134
glycan array binding signal (z-score) [28]: 6.05
glycan array binding signal (z-score) [29]: 0.665
glycan array binding signal (z-score) [30]: -0.286
glycan array binding signal (z-score) [31]: -0.207
glycan array binding signal (z-score) [32]: -0.604
glycan array binding signal (z-score) [33]: -0.268
glycan array binding signal (z-score) [34]: 3.09
glycan array binding signal (z-score) [35]: -0.387
glycan array binding signal (z-score) [36]: 0.075
glycan array binding signal (z-score) [37]: -0.042
glycan array binding signal (z-score) [38]: -0.406
glycan array binding signal (z-score) [39]: 4.78
glycan array binding signal (z-score) [40]: -0.441
glycan array binding signal (z-score) [41]: 0.355
glycan array binding signal (z-score) [42]: -0.43
glycan array binding signal (z-score) [43]: 2.43
glycan array binding signal (z-score) [44]: -0.094
glycan array binding signal (z-score) [45]: 0.228
glycan array binding signal (z-score) [46]: 4.96
glycan array binding signal (z-score) [47]: 0.765
glycan array binding signal (z-score) [48]: -0.692
glycan array binding signal (z-score) [49]: 6.02
glycan array binding signal (z-score) [50]: 5.76
glycan array binding signal (z-score) [51]: 0.094
glycan array binding signal (z-score) [52]: -0.788
glycan array binding signal (z-score) [53]: -1.02
glycan array binding signal (z-score) [54]: 0.736
